Assay results reported in PubChem BioAssay AID687001 (Broad Institute, 2013).
Potency and affinity values are given separately. Activity calls are given as the source filed them.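 The calls were made as follows: active = signal-lowering compounds whose fitted half-maximal concentration is at or below twice the top tested dose in every run; inconclusive = runs disagree, flat 30 to 70% inhibition, or poor curve fit; inactive = the rest.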

These compounds were tested against Protein S100-A4 (Homo sapiens) (UniProt P26447) (assay: S100A4-myosin IIA binding inhibitor potency, dose response, biochemical, fluorescence polarization, cherry-picked hits (AID 687001)). Settings: FP, S100A4/TAMRA-myosin IIA peptide binding; series mostly up to 11 µM.
Protein S100-A4 (Homo sapiens), sequence (P26447 whole entry, looked up): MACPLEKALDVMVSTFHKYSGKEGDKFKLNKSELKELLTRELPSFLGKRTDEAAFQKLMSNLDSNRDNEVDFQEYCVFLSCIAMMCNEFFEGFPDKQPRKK

outcome, inactive:
COc1ccc(CN(C)C[C@H]2Oc3c(NC(=O)Nc4ccccc4)cccc3C(=O)N([C@@H](C)CO)C[C@@H]2C)cc1
CCOC(=O)C1CCCN(C(=O)c2cc(S(=O)(=O)N3CCCCCC3)ccc2OC)C1 (centres undefined)
CCCC(=O)Nc1ccc2c(c1)OC[C@H](C)NC[C@H](C)[C@H](OC)CN(C)C2=O
CC(=O)N1CC(C)Oc2ccc(S(=O)(=O)NC(CC(=O)O)c3ccccc3)cc21 (centres undefined)
CN1c2ccc(-c3ccccc3)cc2[C@@H]2[C@@H](CCN2C(=O)c2ccccc2)[C@H]1CO
CC(C)CC1C(=O)N(Cc2cn(CC3CCCCC3)nn2)CCS(=O)(=O)N1Cc1ccc(-c2ccc(Cl)cc2)cc1 (centres undefined)
COc1ccc2c(c1)CCC/C2=N\Nc1nc(C(=O)NN)cs1
CCOC(=O)c1c(S(=O)(=O)N2CCCC(C(=O)Nc3ccc(C)cn3)C2)c(C)n(C)c1C (centres undefined)
C[C@@H]1CN([C@H](C)CO)C(=O)c2cccc(NC(=O)CCCCCC(=O)Nc3ccccc3N)c2O[C@H]1CN(C)S(=O)(=O)c1cccs1
N#Cc1ccc(-c2ccc([C@@H]3[C@@H](CO)N4C(=O)CN(C(=O)C5CC5)C[C@H]34)cc2)cc1
CN(C)CC(=O)N1CC2(C1)[C@@H](c1ccccc1)[C@@H](CO)N2S(C)(=O)=O
C[C@@H]1CN([C@H](C)CO)C(=O)c2cc(C#CC3CC3)cnc2O[C@@H]1CN(C)S(C)(=O)=O
CCN(CC)C(=O)c1ccccc1NS(=O)(=O)c1cccs1
Cc1ccc(CCNC(=O)c2cc(-c3ccncc3)nc3ccc(S(=O)(=O)N4CCOCC4)cc23)cc1
C[C@@H]1CN([C@H](C)CO)C(=O)c2cc(-c3ccc(F)cc3)cnc2O[C@H]1CN(C)Cc1cncnc1
C[C@@H]1CN([C@H](C)CO)S(=O)(=O)c2ccc(C#C[C@@H](C)O)cc2O[C@@H]1CN(C)C(=O)C1CC1
O=C(C[C@H]1CC[C@H](NC(=O)Nc2ccccc2F)[C@@H](CO)O1)NCc1ccc(-c2ccccc2)cc1
C=C(C)n1c(=O)n(Cc2ccccc2C)c2ccccc21
COc1ccc(C)c2sc(N(CCN(C)C)C(=O)c3ccc4ccccc4c3)nc12
CCCCN(C(=O)c1c(-c2ccccc2)noc1C)c1c(N)n(CCC)c(=O)[nH]c1=O
Cc1cc(C)c(NC(=O)CNC(=O)COC(=O)/C=C/c2cccs2)c(C)c1
COc1ccccc1N(C)S(=O)(=O)c1ccc(C(=O)NCC2CCCCC2)cc1
O=C(/C=C/c1ccccc1)Nc1cc(S(=O)(=O)N2CCOCC2)ccc1N1CCOCC1
O=C(C[C@H]1C=C[C@H](NC(=O)CCN2CCCCC2)[C@H](CO)O1)Nc1nccs1
Cc1nc2ccccc2nc1CC(O)(c1ccccc1)c1ccccc1
C[C@@H]1CN([C@H](C)CO)C(=O)Cc2cc(NC(=O)CCN3CCOCC3)ccc2O[C@H]1CN(C)Cc1ccc2c(c1)OCO2
COC(=O)c1cccc(NC(=O)c2ccc3c(c2)C(=O)N(Cc2cccnc2)C3=O)c1
CC1CC(C)CN(CCCNC(=O)c2cc3c(s2)-c2ccccc2OC3)C1 (centres undefined)
COc1cc(OC)c2ccc(=O)oc2c1C(CC(=O)N1CCN(c2ccccc2)CC1)c1ccc2c(c1)OCO2 (centres undefined)
O=C1O[C@@H](c2ccccc2)C[C@@H](O)C(=O)CCCCc2ccccc21
Cc1ccc(S(=O)(=O)NCc2ccccc2)cc1C(=O)NCC1CCCO1 (centres undefined)
Cc1ccc(C(=O)N/C(=C/c2ccc(C(C)C)cc2)C(=O)NCCCN2CCOCC2)cc1
COc1cc(NS(=O)(=O)c2ccc(NC(=O)c3ccc([N+](=O)[O-])cc3)cc2)ncn1
COc1cc(S(=O)(=O)Nc2ccc(C)cc2)ccc1N=Cc1c(C)c(C#N)c(=O)n(C)c1O
Cc1ccccc1S(=O)(=O)NCC[C@H]1CC[C@H](NC(=O)C2CCC2)[C@H](CO)O1
Fc1ccc(Nc2nc(N3CCOCC3)nc(N3CCOCC3)n2)cc1
COc1cc(/C=C2\SC(=S)N(NC(=O)c3cccc(O)c3)C2=O)ccc1O
Nc1cc(-c2ccncc2)c[nH]c1=O
Cc1ccc2[nH]c(=O)c3cc(C(=O)NCCC(C)C)sc3c2c1
